Among all 5,600 compounds or so, about 390 (7%) showed an effect of 50% or more. Many of the other results were omitted from the sample, so strong results are more common in it than they were.

The target of this experiment is T1, Protein deacetylase HDAC6 (Homo sapiens) (UniProt Q9UBN7).
T1 sequence (whole entry): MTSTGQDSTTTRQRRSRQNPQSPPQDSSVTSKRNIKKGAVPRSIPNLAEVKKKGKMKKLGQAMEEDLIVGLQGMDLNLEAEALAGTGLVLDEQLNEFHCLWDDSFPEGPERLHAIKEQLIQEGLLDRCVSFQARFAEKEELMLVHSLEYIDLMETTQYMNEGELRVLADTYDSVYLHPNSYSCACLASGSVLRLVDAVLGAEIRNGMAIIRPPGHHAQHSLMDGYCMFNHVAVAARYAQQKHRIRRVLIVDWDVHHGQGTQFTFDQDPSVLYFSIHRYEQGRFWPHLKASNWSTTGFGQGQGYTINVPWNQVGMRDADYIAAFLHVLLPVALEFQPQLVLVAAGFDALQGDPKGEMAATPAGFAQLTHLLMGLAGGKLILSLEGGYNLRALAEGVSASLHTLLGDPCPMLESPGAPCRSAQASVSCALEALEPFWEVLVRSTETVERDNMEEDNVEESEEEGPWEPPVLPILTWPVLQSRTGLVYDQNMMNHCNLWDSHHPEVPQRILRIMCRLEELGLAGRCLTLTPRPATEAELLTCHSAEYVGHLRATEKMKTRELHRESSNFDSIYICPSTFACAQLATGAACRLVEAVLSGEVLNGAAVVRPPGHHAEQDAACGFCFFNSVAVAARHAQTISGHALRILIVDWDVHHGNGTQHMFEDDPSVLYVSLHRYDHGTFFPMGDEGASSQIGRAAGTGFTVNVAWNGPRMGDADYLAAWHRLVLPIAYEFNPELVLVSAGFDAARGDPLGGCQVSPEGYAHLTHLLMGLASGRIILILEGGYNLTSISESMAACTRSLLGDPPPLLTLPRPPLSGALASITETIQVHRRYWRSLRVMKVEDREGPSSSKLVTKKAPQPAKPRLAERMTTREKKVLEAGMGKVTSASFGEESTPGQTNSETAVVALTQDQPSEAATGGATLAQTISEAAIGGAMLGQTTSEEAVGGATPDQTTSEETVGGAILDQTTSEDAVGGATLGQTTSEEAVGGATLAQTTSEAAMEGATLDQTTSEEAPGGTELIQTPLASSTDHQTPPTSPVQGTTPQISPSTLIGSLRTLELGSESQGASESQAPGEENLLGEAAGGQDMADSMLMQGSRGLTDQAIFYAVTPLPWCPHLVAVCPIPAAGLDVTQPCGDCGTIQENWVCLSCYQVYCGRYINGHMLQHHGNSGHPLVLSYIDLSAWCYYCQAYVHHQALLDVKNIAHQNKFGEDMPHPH
The note with it: at 10 µM.
A word on the inhibition: it is the change of the read-out against control, counted positive when it falls. For the compound `COc1cc(OCc2cccc(-c3ccccc3)c2C)cc(OC)c1CN1CCCC[C@H]1C(=O)O`, the inhibition worked out at 64.2%.

As to `Nc1c(S(=O)(=O)O)cc(Nc2cccc3ccccc23)c2c1C(=O)c1ccccc1C2=O`, the inhibition was 30.6%. As to `O=C(Nc1ccc(Cl)cc1)Nc1ccc(Cl)c(Cl)c1`, the inhibition was found to be 52.2%.

Turning to `Cn1cc(-c2cc(Oc3cc(F)c(NC(=O)C4(C(=O)Nc5ccccc5)CC4)cc3F)ccn2)cn1`, the inhibition amounted to 13.7%.

In the case of `O=C(Nc1ccccc1C(=O)Nc1ccc(CCO)cc1)c1ccc([N+](=O)[O-])cc1`, the inhibition was found to be 78.3%. As for `c1ccc(CNc2ncnc3[nH]cnc23)cc1`, the figure is 3.46%. With `Nc1c(CC(=O)O)cccc1C(=O)c1ccc(Br)cc1`, the inhibition was 69.8%. For the compound `Cn1nnc(-c2ccc(-c3ccc(N4C[C@H](COP(=O)(O)O)OC4=O)cc3F)cn2)n1`, the inhibition was found to be -2.24%. As for `Cc1ccccc1OCC(O)CNCCOc1ccc(C(N)=O)cc1` (configuration not stated), the figure is 0.61%; as for `CCN1CCN(Cc2ccc(C(=O)Nc3ccc(C)c(Oc4ccc5c(c4)CC(=O)N5)c3)cc2C(F)(F)F)CC1`, 42.8%; as for `COC(=O)/C=C/C(=O)OCCN1C(=O)CCC1=O`, -0.93%. As for `CC(C)COC(=O)c1ccc(N)cc1`, the figure is 82.8%; as for `CCOC(=O)C1=C(N)Oc2ccc(Br)cc2C1C(C#N)C(=O)OCC` (configuration not stated), 27.8%. Consider `CCOC(=O)C12CC1/C(=N\O)c1ccccc1O2` (configuration not stated), for which the inhibition is 38.5%. As for `NC(=O)c1[nH]cnc1O`, the figure is 3.67%.

Take `CON(C)C(=O)[C@H](O)[C@H](Cc1ccccc1)NC(=O)c1cc2cc(Cl)ccc2[nH]1`: the inhibition came to 5.68%.

Take `N#Cc1ccc(N2N=C3c4ccc(C(=O)O)cc4CC[C@@H]3[C@@H]2C2CCCC2)cc1Cl`: the inhibition was 20.4%. `CC(C)Oc1ccc(-c2cnc3c(-c4ccnc5ccccc45)cnn3c2)cc1`: the inhibition was -2.96%.

Turning to `COc1cc(CN2CCN(c3ccc(F)cc3)CC2)cc(OC)c1OC`, the inhibition was determined as 16.8%. As for `O=C1CC(=O)c2c(Cl)c(Cl)c(Cl)c(Cl)c21`, the figure is -2.09%; as for `O=[N+]([O-])c1cc(Cl)ccc1S(=O)(=O)c1ccccc1`, 13.8%; as for `C[C@]12C=CC(=O)C=C1CC[C@@H]1[C@@H]2[C@@H](O)C[C@@]2(C)[C@H]1CC[C@]2(O)C(=O)COP(=O)(O)O`, 22.1%. `COc1cc(NC(=O)c2cccc(-n3cc(NC(=O)Nc4cccc(C)c4)cn3)c2)cc(OC)c1OC`: the inhibition is 0.29%.

Take `COC(=O)[C@H](CC(C)C)NC(=O)[C@H](N)CC(C)C`: the inhibition was determined as 10.2%. Take `Cc1ccc([N+](=O)[O-])cc1O`: the inhibition is 25.1%.

For the compound `CCOC(=O)C(=O)Nc1cccc(OC)c1C(N)=O`, the inhibition worked out at 24.8%. As for `CNc1ccc([N+](=O)[O-])cc1-n1cnc(-c2ccc(C(F)(F)F)cc2)c1`, the figure is -2.07%; as for `CC(C)c1cnn2c(NCc3ccccc3)cc(NCCCCCCN)nc12`, 61.1%; as for `O=C(c1cn(Cc2cncn2Cc2ccc(Br)cc2)cc1-c1cccc2ccccc12)N1CCOCC1`, -6.62%. As for `CC(=O)Nc1ccc(C(=O)NC(C)(C)C)cc1`, the figure is 9.15%; as for `CC(C)(C)NCC(O)c1cc(Cl)c(N)c(C(F)(F)F)c1` (configuration not stated), 16.6%. Take `Cc1c(F)cc(C(=O)NC2CC2)cc1-c1c(F)cn2c(C(C)(C)C)nnc2c1F`: the inhibition was -2%. As for `CC(C)C(N)=O`, the figure is 26.5%; as for `CC(CNC1CCCCC1)OC(=O)c1ccccc1` (configuration not stated), 34.8%; as for `O=C1c2cccc(O)c2C(=O)c2c(O)cc(CO)cc21`, 53.1%.

For `C[C@@H]1CN(CCCn2c3ccccc3c3ccccc32)C[C@H](C)N1`, the inhibition is 1.8%. As for `CC(C)(C)c1cc(C(C)(C)C)c2c(c1)C(O)(C(F)(F)F)C(=O)O2` (racemic), the inhibition was -6.8%. Turning to `Cc1cc(Nc2ncnc3ccc(NC4=NC(C)(C)CO4)cc23)ccc1Oc1ccn2ncnc2c1`, the inhibition was found to be -3.24%. As for `CC(C)c1cccc2c1OC(C(C)C)C(=S)N2CC(=O)O` (configuration not stated), the figure is 33%; as for `CN1C(=O)N(c2ccc(C#N)c(C(F)(F)F)c2)C(=O)[C@@]1(CO)c1ccccc1`, 16.8%; as for `COc1cc(/C=C/C(N)=O)cc(OC)c1OC`, 13.3%. Turning to `Nc1nccc(Oc2ccc(NC(=O)c3cn(COP(=O)(O)O)cc(-c4ccc(F)cc4)c3=O)cc2F)c1Cl`, the inhibition was 21.9%. Consider `NS(=O)(=O)Oc1ccc2c3c(c(=O)oc2c1)CCCCC3`, for which the inhibition came out at 91.6%. As for `NC(=O)OCCCc1ccccc1`, the figure is 15.1%; as for `Cc1cc2sc(NC(=O)Cc3ccccc3)nc2cc1Cl`, 19.7%. As for `CN1CC[C@@]2(C)c3cc(O)ccc3N(C)[C@H]12`, the figure is 6.94%; as for `CCOC(=O)c1c(/C(C#N)=C\N)c2ccc(Cl)c(Cl)c2n1C`, 0.46%; as for `C#Cc1cncc([C@@H]2CCCN2C)c1`, 18.9%. As to `C[C@H](Oc1cc(-c2cnn(C3CCNCC3)c2)cnc1N)c1c(Cl)ccc(F)c1Cl`, the inhibition was determined as -7.32%. For the compound `CC1=C[C@H](O)CC(C)(C)[C@H]1/C=C/C(C)=C/C=C/C(C)=C/C=C/C=C(C)/C=C/C=C(C)/C=C/C1=C(C)C[C@@H](O)CC1(C)C`, the inhibition is 5.04%. With `COC(=O)N[C@@H](C)CNc1nccc(-c2cn(C(C)C)nc2-c2cc(Cl)cc(NS(C)(=O)=O)c2F)n1`, the inhibition amounted to -2.53%. As to `O=C(O)c1ccccc1NCCc1ccccc1`, the inhibition was 42.4%.

Consider `CCO[C@@H]1OC(=O)C[C@@H]1NC(=O)[C@@H]1CCCN1C(=O)[C@@H](NC(=O)c1ccc(N)c(Cl)c1)C(C)(C)C`, for which the inhibition is 12.6%. On to `COc1cccc2c1C(=O)c1c(O)c3c(c(O)c1C2=O)C[C@@](O)(/C(CO)=N/NC(=O)CCCCCN1C(=O)C=CC1=O)C[C@@H]3O[C@H]1C[C@H](N)[C@H](O)[C@H](C)O1`, for which the inhibition worked out at 26.7%. For `CNC1CC(c2ccc(Cl)c(Cl)c2)c2ccccc21` (configuration not stated), the inhibition is 30.3%. Next, `CCOCOC[C@H](C[C@H](C)C(=O)NO)NC(=O)c1ccc(Oc2ccccc2)cc1`: 25.9%; `O=C(O)c1ccccc1Nc1cccc(C(F)(F)F)c1`: 30.6%. Take `O=C(Nc1ccc(Br)cc1)c1cc(Br)cc(Br)c1O`: the inhibition stood at 100%. As to `c1cc(-c2cnn3cc(-c4ccc(OCCN5CCCCC5)cc4)cnc23)ccn1`, the inhibition came out at 69.7%. As for `CSCC[C@H](NC(=O)[C@H](Cc1ccccc1)NC(=O)CNC(=O)CNC(=O)[C@@H](N)Cc1ccc(O)cc1)C(=O)O`, the figure is -7.67%. For the compound `c1ccc(OCc2ccc(CCCN3CCOCC3)cc2)cc1`, the inhibition is 45%. Next, `CC(C)(C)Nc1nc(Nc2ccc(C(N)=O)cc2)cc(N)c1C#N`: 26.8%.

The values above are taken from ChEMBL document CHEMBL4808148, “HDAC6 screening dataset using tau-based substrate in an enzymatic assay yields selective inhibitors and activators” (2021).
